Data: the supplement of paper PMC4206467

Each compound was assayed on Perkinsus marinus PRA240 (assay: ATP content (proliferation) relative to DMSO control; higher = more parasite growth (less inhibition)). Settings: 20 µM; 4 days.
Procedure: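 Perkinsus marinus PRA240 trophozoites (2-5x10^6 cells/ml, 100 µl, 96-well) were exposed once to MMV Malaria Box compounds at 20 µM (0.1% DMSO) in triplicate. ATP content (ATPlite bioluminescence) was read at day 4 post-exposure and normalised to DMSO + cells control wells (100% activity). Compounds were identified by joining plate and well to the Malaria Box list.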
Work on `COc1ccc2nc(C)cc(Nc3cccc(O)c3)c2c1` yielded an ATP content of 109%. Compound `Nc1ccn(C2O[C@H](CO)[C@@H](O)[C@H]2O)c(=O)n1` (some centres undefined) has an ATP content of 132%. For `COc1ccc(C(=O)Nc2ccc(Cl)cc2C(=O)Nc2ccncc2)cc1`, the ATP content was 106%. `CCOc1ccc(-c2nc(NC(=O)c3cccc(S(C)(=O)=O)c3)sc2C)cc1` was tested, and the ATP content was 79.8%. For `COc1ccc2sc(N(Cc3cccnc3)C(=O)c3ccc(C#N)cc3)nc2c1`, the ATP content was 111%. `Cc1cc(Nc2cccc(F)c2)nc(NCc2ccccc2)n1` was tested, and the ATP content was 94.7%. `CN(C)c1ccc(N=Cc2ccc(N3CCOCC3)cc2)cc1` showed an ATP content of 108%. With `CCOc1cc2c(cc1OCC)C(c1cc(Cl)c(O)c(OCC)c1)NCC2` (centres undefined) the ATP content was 97.3%. For `COc1ccc(-c2cn3c(C(=O)Nc4ccccc4Cl)c(-c4ccccc4)c4c3n2CCCC4)cc1`, the ATP content was 99.7%. `CCCOCc1cc(CN2CCN(c3cccc(Cl)c3)CC2)c(O)c2ncccc12` was tested, and the ATP content was 22.8%. Work on `Clc1ccc2c(N3CCCC3)ccnc2c1` yielded an ATP content of 91%. Work on `CCOC(=O)c1cnc2c(CC)cccc2c1O` yielded an ATP content of 80.1%. For `Cn1c(=O)n(C)c2cc(CNCCNc3ccnc4cc(Cl)ccc34)ccc21`, the ATP content was 132%. In the case of `COc1cc(-c2nc(-c3ccccc3)c(-c3ccccc3)[nH]2)cc(OC)c1O`, the ATP content was 61.1%. `CN1CCN(c2c3c(c(C#N)c4nc5ccccc5n24)CCC3)CC1` showed an ATP content of 140%. `Cc1c(C)n(Cc2ccc(F)cc2)c2ccc(C(=O)NCc3ccco3)cc12` showed an ATP content of 111%. For `FC(F)(F)c1cccc(Nc2nc3ccccc3nc2Nc2cccc(C(F)(F)F)c2)c1`, the ATP content was 155%. `COc1ccc(C2N(C)c3ccccc3N2C)cc1` showed an ATP content of 101%. In the case of `COc1ccc(C2C(C(=O)Nc3cccc(OC)c3)c3ccccc3C(=O)N2C2CCCCC2)cc1` (centres undefined), the ATP content was 94.3%.
